Reference: PubChem BioAssay AID1211 (NMMLSC, 2008)
Values without a mark were called inactive. The source made the active and inactive calls. No rule for the calls is given here.

Target: Estrogen receptor (Homo sapiens) (UniProt P03372)
Assay: displacement of fluorescent estrogen from ERalpha – cell-based, Cos7 ERalpha-GFP, flow cytometry, primary screen (AID 1211);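 also: 0% = DMSO vehicle wells and 100% = no E2-Alexa633 signal left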
Conditions: fluorescent ligand competition, at 10 µM, active compounds read high

Sequence of Estrogen receptor (Homo sapiens) (P03372 whole entry, looked up): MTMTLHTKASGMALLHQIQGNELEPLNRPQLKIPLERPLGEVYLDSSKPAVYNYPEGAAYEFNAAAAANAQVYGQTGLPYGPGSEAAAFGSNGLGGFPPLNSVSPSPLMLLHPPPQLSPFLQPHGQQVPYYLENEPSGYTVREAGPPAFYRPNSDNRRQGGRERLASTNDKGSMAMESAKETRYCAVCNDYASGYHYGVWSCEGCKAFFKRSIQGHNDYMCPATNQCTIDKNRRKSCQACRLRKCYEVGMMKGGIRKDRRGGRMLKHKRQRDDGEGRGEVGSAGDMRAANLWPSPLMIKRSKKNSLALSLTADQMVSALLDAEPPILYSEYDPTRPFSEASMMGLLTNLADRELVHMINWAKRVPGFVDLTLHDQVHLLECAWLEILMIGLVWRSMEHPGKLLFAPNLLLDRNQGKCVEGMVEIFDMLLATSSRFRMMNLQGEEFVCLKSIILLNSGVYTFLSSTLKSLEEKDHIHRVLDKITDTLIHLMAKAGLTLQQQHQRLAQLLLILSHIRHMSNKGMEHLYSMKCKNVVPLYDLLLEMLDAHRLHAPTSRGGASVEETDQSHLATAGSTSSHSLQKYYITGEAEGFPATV

SMILES | inhibition of ligand binding
CC1=CC(C)C2(CO)COC(c3ccccc3O)C1C2C (stereo not drawn) | 0%
COC(=O)c1ccc(C2Nc3ccc(/C(C)=N/NC(=O)C(OC)c4ccccc4)cc3C3C=CCC32)cc1 (stereo not drawn) | 0%
Cc1ccc2c(c1)C1C=CCC1C(C(=O)O)N2 (stereo not drawn) | 0%
CCOc1ccc(NS(=O)(=O)c2ccc3c(c2)[C@H]2C=CC[C@H]2[C@@H](c2ccc([N+](=O)[O-])cc2)N3)cc1 | 9%
CCNC(=O)c1ccc2c(c1)C1C3CCC(C3)C1C(c1ccccc1)N2 (stereo not drawn) | 66% (active)
Cc1ccc2c(c1)[C@H]1OCC[C@H]1[C@@H](c1ccncc1)N2 | 34%
CCOc1ccc(NS(=O)(=O)c2ccc3c(c2)[C@H]2C=CC[C@H]2[C@@H](c2ccc(C(=O)O)cc2)N3)cc1 | 66% (active)
CC1CCCC(C)N1Cc1c(O)ccc2c3c(c(=O)oc12)CCC3 (stereo not drawn) | 13%
Cc1cc(C)c2c(c1)NC(c1cc3c(cc1Br)OCO3)C1CC=CC21 (stereo not drawn) | 79% (active)
Cc1csc(C(C#N)C(=O)c2ccncc2)n1 (stereo not drawn) | 33%
O=[N+]([O-])c1cc(/C=N/N2CCN(C3c4ccccc4-c4ccccc43)CC2)ccc1Cl | 21%
O=C(O)c1ccc([N+](=O)[O-])c2c1NC(c1ccccc1)C1CC=CC21 (stereo not drawn) | 100% (active)
COc1ccc(Oc2ccc3c(c2)c2c4n3CCNC4CCC2)cc1 (stereo not drawn) | 0%
O=c1oc2cc(O)c(Cl)cc2c2c1CCCC2 | 0%
COc1ccc(NS(=O)(=O)c2ccc3c(c2)[C@H]2C=CC[C@H]2[C@@H](c2ccc(C(=O)O)cc2)N3)cc1 | 100% (active)
CCOc1ccc(NS(=O)(=O)c2ccc3c(c2)[C@H]2C=CC[C@H]2[C@@H](c2cccc([N+](=O)[O-])c2)N3)cc1 | 0%
COc1ccc2[nH]c3c(c2c1)CCNC3C1CC=C(C)CC1 (stereo not drawn) | 0%
Cc1ccccc1-n1nc(-c2ccc(N)cc2)cc1N | 7%
O=C(c1cccs1)N1N=C(c2ccccc2)CC1c1ccc(O)cc1 (stereo not drawn) | 21%

SMILES | inhibition of ligand binding
CCOc1ccccc1-c1nc(-c2ccc(NC(=O)c3ccc(Br)o3)cc2)no1 | 52%
CCc1cc2c3c(c(=O)oc2cc1OCC(=O)OC)CCCC3 | 3%
CCc1cc2c3c(c(=O)oc2cc1OC)CCCC3 | 0%
CC1CCC2(C)c3[nH]c4ccccc4c3CCN2C1=O (stereo not drawn) | 0%
Oc1ccc(C=Nc2ccc(N3CCOCC3)cc2)c(O)c1 | 30%
CCOC(=O)N1CCc2[nH]c3ccc(C)cc3c2C1 | 6%
CC(=O)OC1CC2(C)C(=O)CCC2C2CCc3cc(O)ccc3C12 (stereo not drawn) | 23%
COc1cc2c(c([N+](=O)[O-])c1)NC(c1ccc(Br)cc1)C1CC=CC21 (stereo not drawn) | 0%
CCCCCCc1cc2c3c(c(=O)oc2cc1OCC(=O)O)CCCC3 | 1%
Nc1ccc(-c2nc3c(Cl)c(N)ccc3[nH]2)cc1 | 14%
COc1cc2c3c(c1)/C(=C1/SC(NC(C)=O)=NC1=O)C(=O)N3C(C)(C)C=C2C | 29%
O=c1oc2cc(O)ccc2c2c1CCCC2 | 7%
CCOC(=O)c1c(N)sc2c1CC(C)(C)NC2(C)C | 8%
Cc1ccc(S(=O)(=O)Cc2ccc(C(=O)O)o2)cc1 | 34%
COc1cccc(-c2[nH]nc3c2C(c2ccoc2)C(C#N)=C(N)O3)c1 (stereo not drawn) | 23%
O=C(NC1CC1)c1ccc2c(c1)C1C3CCC(C3)C1C(c1ccccc1)N2 (stereo not drawn) | 86% (active)
COc1ccc2[nH]c3c(c2c1)CCNC3=O | 21%
Cc1c(Cc2ccccc2)c(=O)n2c([nH]c3ccccc32)c1C#N | 5%
COc1ccc(OC)c(C2Nc3c(Cl)ccc(C(=O)O)c3C3C=CCC32)c1 (stereo not drawn) | 0%
